# Test results reported in PubChem BioAssay (NCATS).
# Several values for one entry are separate records, joined by “and”; a condition that tells them apart may be missing. Identical values can stand only once. Unmarked numbers belong to inactive results. Inconclusive results are not listed. Entries that show only a call come without a potency. Activity calls are given as the source filed them. Unless noted, the call rests on the fitted dose curve; in most records, active means well fitted curve in the direction sought with a large enough effect; inconclusive means small, poorly fitted or top-dose-only effect, or another doubt; inactive means no such curve, though single readings can be large; an effect the other way counts as inactive or inconclusive.
# Assays:
# [1] = target: ATP-dependent 6-phosphofructokinase (Trypanosoma brucei brucei) (UniProt O15648); experiment: qHTS Assay to Find Inhibitors of T. brucei phosphofructokinase: hit validation (AID 492961);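 further: luminescence reports ADP formed as PFK phosphorylates fructose-6-phosphate with ATP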
# Summary of the method: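 Inhibition of parasite PFK is measured as reduced ADP formation, quantified via luciferase after ATP depletion. Assay used 0.1 mM ATP, 0.5 mM F6P, 1.25 nM enzyme, 45 min incubation.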
# [2] = target: Ubiquitin carboxyl-terminal hydrolase 1 (Homo sapiens) (UniProt O94782); experiment: Inhibitors of USP1/UAF1: Pilot qHTS (AID 504865);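 further: rhodamine fluorescence freed from ubiquitin-rhodamine substrate followed over time; top concentration of the series differs between compounds; nearly all actives have a fitted effect of over 35% in size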
# Summary of the method: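 In 50mM HEPES pH 7.8 containing 0.5mM EDTA, 1mM TCEP, 0.1 mg/ml BSA and 0.01% Tween-20, 1nM USP1/UAF1 is exposed to compound for 15 min, then Ub-Rho (150nM final) is added and fluorescence is read over time.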
# [3] = qHTS profiling for inhibitors of Plasmodium falciparum proliferation (AID 504749); further: nearly all actives have a fitted effect of over 60% in size; details: P. falciparum in erythrocytes, SYBR Green DNA, 72 h, at 28.7 µM (top of the series)
# Summary of the method: (§1)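 Each compound contacts P. falciparum-infected red blood cells for 72 h at 37 C; lysis buffer (Tris, EDTA, saponin, Triton X, SYBR Green I) is added and fluorescence measured next morning; values normalized to controls.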
# AS120 = experiment: as above; details: P. falciparum in erythrocytes, SYBR Green DNA, 72 h; series mostly up to 28.7 µM
# Summary of the method: as §1
# ATS189 = experiment: as above; details: P. falciparum in erythrocytes, SYBR Green DNA, 72 h; series mostly up to 28.7 µM
# Summary of the method: as §1
# CP203 = experiment: as above; details: P. falciparum in erythrocytes, SYBR Green DNA, 72 h; series mostly up to 28.7 µM
# Summary of the method: as §1
# TAB113 = experiment: as above; details: P. falciparum in erythrocytes, SYBR Green DNA, 72 h; series mostly up to 28.7 µM
# Summary of the method: as §1
# [4] = target: Cytochrome P450 1A2 (Homo sapiens) (UniProt P05177); experiment: p450-cyp1a2 (AID 410; calls by dose curve; further: potency means the concentration at half of the fitted maximal effect)
# Summary of the method: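 O-Demethylation of luciferin 6' methyl ether by human CYP1A2 is monitored as luciferase luminescence. Substrate sits at Km (100uM); enzyme is 20nM. Values are scaled to 57 uM furafylline as maximal inhibition.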
# [5] = target: Glucocorticoid receptor (Homo sapiens) (UniProt P04150); experiment: GR-GFP Redistribution (AID 450;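 active means compounds whose dose series gives a full or clear partial fitted curve of increased nuclear translocation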; further: potency means the concentration at half of the fitted maximal effect); details: U2OS GR-GFP nuclear translocation, laser cytometry, 2 h
# [6] = target: Glucocorticoid receptor (Homo sapiens) (UniProt P04150); experiment: GR-EFC Redistribution (AID 451; calls by dose curve; further: potency means the concentration at half of the fitted maximal effect); details: CHO-K1 GR-EFC translocation, beta-gal luminescence, 2 h
# Summary of the method: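 CHO-K1 cells expressing nuclear EA and GR-ED fragments of b-gal; compounds titrated up to 46 uM final, 2 h at 37 C. GR nuclear translocation read as complemented b-gal luminescence after 1 h RT detection.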
# [7] = Cell Viability - H-4-II-E (AID 543);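 further: cells exposed to compound for 40 hours; nearly all actives have a fitted effect of over 35% in size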
# Summary of the method: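 Cells seeded at 1500 per well and rested 5 hr; compounds added; 40 hr incubation at 37 °C; CellTiter-Glo added, 20 min at room temperature; luminescence read. Hill-equation fits gave AC50.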
# [8] = target: Cytochrome P450 3A4 (Homo sapiens) (UniProt P08684); experiment: qHTS Assay for Activators of Cytochrome P450 3A4 (AID 885); further: nearly all actives have a fitted effect of over 65% in size
# Summary of the method: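 CYP3A4 activity: Luciferin-PPXE O-dealkylation, 25uM substrate, 200mM KPO4, RT throughout. Read-out is luciferase luminescence; higher values reflect activation.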
# [9] = qHTS assay to identify small molecules that stimulate interleukin-8 (IL-8) secretion (AID 651758; active means well fitted activation curve with a large enough effect in the signal ratio; the % refers to the signal ratio)
# Summary of the method: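 Compounds are added to THP-1 cells (2000 per well) and left 16 hrs at 37 C. A labeled anti-IL-8 antibody pair is then added, and IL-8 secretion is measured by time-resolved FRET after 1-3 hrs at room temperature.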
# [10] = target: Androgen receptor (Homo sapiens) (UniProt P10275); experiment: qHTS assay for small molecule agonists of androgen receptor signaling (AID 588515; active means well fitted curve in the direction sought with a large enough effect in the signal ratio, with a control signal flat; the % refers to the signal ratio); details: AR-UAS-bla HEK293, beta-lactamase ratio, agonist 16 h; stronger effect = higher value
# Summary of the method: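 Stimulation of an AR-responsive β-lactamase reporter in GripTite HEK293 cells was measured after 16 h compound exposure at 37 °C, via CCF4 fluorescence after 2 h RT. EC50 from Hill fits, normalized to R1881 at 30 nM.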
# [11] = target: Androgen receptor (Homo sapiens) (UniProt P10275); experiment: qHTS assay for small molecule antagonists of androgen receptor signaling (AID 588516; active means well fitted curve in the direction sought with a large enough effect in the signal ratio, with a control signal flat, not every such curve was filed as active; the % refers to the signal ratio)
# Summary of the method: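 Cells were plated and incubated 5 h, compounds added in titration, then R1881 (10 nM final) as agonist. After 16 h at 37 C, CCF4 substrate was loaded for 2 h at room temperature and fluorescence measured.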
# [12] = Confirmation and Secondary Assay for Modulators of Hemoglobin Beta Chain Splicing at IVS2 654 locus (AID 910);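 further: HeLa cells stably carrying EGFP split by mutant beta-globin IVS2-654 intron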
# Summary of the method: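 HeLa cells stably expressing EGFP interrupted by β-globin IVS2-654 intron, seeded overnight in Opti-MEM/2% FCS, then treated 2 days at 37 °C. Restored splicing read as total peak GFP intensity per well by laser scanning cytometry (488 nm excitation, 500–520 nm emission); 500 nM antisense PNA as control.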
# [13] = Confirmation and Secondary Assay for Modulators of Hemoglobin Beta Chain Splicing at IVS2 705 locus (AID 930);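 further: HeLa cells stably expressing the EGFP-705 splicing reporter; GFP fluorescence per well restored by corrected splicing of the IVS2-705 intron in EGFP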
# Summary of the method: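 Assay measures total GFP intensity per well in HeLa EGFP-705 cells after 2 days with compound; mis-splicing normally truncates EGFP, so fluorescence indicates corrected splicing.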
# Chain of Ubiquitin carboxyl-terminal hydrolase 1 (Homo sapiens) (O94782 whole entry, looked up): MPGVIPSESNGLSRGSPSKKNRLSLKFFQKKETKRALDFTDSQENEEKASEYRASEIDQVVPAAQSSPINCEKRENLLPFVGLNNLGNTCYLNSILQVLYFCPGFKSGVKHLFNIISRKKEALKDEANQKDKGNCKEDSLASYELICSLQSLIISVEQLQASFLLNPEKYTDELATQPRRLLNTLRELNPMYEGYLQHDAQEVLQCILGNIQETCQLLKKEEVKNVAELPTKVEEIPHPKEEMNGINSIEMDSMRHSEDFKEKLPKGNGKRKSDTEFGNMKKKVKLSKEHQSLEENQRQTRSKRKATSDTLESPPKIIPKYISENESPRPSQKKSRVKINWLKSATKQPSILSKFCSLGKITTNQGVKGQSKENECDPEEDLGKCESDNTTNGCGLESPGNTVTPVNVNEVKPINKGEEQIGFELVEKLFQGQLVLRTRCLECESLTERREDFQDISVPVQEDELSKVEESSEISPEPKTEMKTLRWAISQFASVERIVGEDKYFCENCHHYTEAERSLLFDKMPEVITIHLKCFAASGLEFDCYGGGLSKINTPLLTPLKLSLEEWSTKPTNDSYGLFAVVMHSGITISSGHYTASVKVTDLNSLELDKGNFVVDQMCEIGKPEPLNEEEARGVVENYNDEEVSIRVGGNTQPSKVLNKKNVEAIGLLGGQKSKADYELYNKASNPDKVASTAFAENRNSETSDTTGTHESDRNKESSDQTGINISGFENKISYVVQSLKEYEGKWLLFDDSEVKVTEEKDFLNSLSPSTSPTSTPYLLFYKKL
# Chain of Cytochrome P450 3A4 (Homo sapiens) (P08684 whole entry, looked up): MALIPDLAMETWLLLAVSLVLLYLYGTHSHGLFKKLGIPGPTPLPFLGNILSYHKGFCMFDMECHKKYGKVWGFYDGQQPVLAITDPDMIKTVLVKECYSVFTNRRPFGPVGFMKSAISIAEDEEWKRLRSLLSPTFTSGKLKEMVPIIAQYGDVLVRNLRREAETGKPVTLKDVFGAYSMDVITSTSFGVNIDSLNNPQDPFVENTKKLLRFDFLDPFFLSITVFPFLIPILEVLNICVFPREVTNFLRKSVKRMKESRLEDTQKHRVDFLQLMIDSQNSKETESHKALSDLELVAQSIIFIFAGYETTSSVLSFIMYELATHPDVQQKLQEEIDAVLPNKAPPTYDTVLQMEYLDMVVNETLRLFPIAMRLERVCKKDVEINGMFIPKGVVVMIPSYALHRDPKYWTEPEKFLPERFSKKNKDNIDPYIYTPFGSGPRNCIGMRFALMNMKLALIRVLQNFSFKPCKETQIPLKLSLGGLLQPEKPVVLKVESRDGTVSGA
# Chain of Androgen receptor (Homo sapiens) (P10275 whole entry, looked up): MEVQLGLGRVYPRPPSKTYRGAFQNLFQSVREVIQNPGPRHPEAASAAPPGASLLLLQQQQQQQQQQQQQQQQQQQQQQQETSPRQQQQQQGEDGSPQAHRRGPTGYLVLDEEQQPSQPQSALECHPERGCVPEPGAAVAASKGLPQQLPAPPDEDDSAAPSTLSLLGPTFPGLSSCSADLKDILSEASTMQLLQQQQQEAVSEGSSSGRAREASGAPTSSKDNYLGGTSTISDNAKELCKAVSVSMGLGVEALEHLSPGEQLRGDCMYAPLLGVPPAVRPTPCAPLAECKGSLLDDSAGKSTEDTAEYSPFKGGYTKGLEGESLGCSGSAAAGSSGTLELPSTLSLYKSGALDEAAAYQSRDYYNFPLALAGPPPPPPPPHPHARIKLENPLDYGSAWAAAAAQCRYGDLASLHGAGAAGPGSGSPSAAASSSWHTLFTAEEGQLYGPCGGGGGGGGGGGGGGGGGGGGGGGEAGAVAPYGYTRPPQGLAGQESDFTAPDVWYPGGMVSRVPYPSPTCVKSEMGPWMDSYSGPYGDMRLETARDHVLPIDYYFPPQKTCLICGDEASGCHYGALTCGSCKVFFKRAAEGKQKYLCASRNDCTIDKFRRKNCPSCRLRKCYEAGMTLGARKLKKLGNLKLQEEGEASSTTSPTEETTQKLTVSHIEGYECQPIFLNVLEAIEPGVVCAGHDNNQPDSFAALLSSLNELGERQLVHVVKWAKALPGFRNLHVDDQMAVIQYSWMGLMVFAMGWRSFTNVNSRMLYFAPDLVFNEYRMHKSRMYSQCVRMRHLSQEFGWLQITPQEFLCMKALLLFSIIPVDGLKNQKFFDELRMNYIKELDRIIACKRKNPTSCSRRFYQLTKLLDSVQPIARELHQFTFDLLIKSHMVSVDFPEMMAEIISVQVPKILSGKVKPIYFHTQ
# Chain of Glucocorticoid receptor (Homo sapiens) (P04150 whole entry, looked up, the tested form may be a part): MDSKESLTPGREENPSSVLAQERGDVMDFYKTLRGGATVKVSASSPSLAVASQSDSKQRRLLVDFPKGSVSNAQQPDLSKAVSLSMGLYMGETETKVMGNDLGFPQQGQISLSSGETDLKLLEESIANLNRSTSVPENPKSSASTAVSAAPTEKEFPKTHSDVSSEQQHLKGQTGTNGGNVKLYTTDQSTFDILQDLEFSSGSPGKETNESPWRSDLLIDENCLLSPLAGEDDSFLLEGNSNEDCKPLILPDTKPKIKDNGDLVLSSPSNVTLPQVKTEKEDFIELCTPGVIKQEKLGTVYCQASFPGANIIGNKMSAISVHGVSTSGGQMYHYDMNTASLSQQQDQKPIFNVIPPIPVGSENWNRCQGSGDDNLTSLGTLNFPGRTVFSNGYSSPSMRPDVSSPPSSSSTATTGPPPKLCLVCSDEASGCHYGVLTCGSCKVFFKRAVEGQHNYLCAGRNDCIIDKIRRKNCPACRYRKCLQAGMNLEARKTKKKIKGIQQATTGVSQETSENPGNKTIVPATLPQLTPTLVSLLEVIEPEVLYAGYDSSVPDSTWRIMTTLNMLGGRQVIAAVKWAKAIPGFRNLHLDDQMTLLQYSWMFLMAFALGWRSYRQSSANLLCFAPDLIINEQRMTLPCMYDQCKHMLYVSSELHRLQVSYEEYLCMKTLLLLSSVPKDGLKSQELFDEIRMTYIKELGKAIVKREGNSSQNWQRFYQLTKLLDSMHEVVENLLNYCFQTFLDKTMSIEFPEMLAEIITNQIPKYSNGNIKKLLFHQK
# Chain of ATP-dependent 6-phosphofructokinase (Trypanosoma brucei brucei) (O15648 whole entry, looked up): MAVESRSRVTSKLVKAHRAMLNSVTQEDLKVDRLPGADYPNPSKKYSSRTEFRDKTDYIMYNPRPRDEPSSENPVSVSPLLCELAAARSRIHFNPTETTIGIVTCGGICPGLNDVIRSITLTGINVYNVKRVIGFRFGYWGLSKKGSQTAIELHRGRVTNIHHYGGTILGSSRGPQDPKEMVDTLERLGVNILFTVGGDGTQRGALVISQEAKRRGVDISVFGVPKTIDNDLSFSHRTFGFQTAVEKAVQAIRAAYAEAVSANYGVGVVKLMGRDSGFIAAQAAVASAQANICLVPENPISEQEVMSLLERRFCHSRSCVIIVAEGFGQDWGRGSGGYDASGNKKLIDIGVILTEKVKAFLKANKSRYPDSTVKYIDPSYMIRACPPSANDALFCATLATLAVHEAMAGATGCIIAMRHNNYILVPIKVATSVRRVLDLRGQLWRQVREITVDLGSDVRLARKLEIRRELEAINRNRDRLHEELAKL
# Chain of Cytochrome P450 1A2 (Homo sapiens) (P05177 whole entry, looked up): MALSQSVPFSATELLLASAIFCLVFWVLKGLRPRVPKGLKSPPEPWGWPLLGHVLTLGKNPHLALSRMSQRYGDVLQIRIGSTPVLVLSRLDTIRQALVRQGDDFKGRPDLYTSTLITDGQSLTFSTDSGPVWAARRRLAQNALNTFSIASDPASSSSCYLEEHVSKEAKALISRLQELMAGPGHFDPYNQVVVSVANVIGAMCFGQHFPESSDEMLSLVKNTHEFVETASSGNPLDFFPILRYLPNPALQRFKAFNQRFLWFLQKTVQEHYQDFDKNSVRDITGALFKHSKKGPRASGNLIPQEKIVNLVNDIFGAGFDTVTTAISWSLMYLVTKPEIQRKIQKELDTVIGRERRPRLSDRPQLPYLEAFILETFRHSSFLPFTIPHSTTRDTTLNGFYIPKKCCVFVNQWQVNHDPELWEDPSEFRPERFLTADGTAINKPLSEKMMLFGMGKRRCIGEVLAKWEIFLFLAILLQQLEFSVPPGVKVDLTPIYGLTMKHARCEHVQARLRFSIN
compound,measurement,setting,value
C[C@]12CC[C@H]3[C@@H](CCC4=CC(=O)CC[C@@]43C)[C@@H]1CC[C@@H]2O,Potency,[1],inactive
same,Potency,[2],inactive
same,"activity, negative = inhibition",[3]; parasite line A,-11.8%
same,"activity, negative = inhibition",[3]; parasite line B,-14.6%
same,Potency,AS120,inactive
same,Potency,ATS189,inactive
same,Potency,CP203,inactive
same,Potency,TAB113,inactive
CCCN(C/C=C\I)[C@@H]1CCc2ccc(O)cc2C1,Potency,[4],25.1 µM (active)
same,Potency,[5],> 46 µM
same,Potency,[6],> 46 µM
Nc1ccc(Br)cc1,Potency,[7],inactive
CC(C)(c1ccccc1)c1ccc(O)cc1,Potency,[7],inactive
same,Potency,[8],inactive
same,Potency,[9],inactive
Clc1ccc2ccccc2c1,Potency,[7],inactive
same,activation,[10],11.2%
same,Potency,[11],inactive
c1nc[nH]n1,Potency,[7],inactive
CCC12C=CCN3CCC4(c5ccc(OC)cc5N(C)C4[C@@](O)(C(=O)OC)C1OC(C)=O)C32 (some centres not stated),Potency,[8],inactive
same,Potency,[12],inactive
same,Potency,[13],inactive
same,Potency,[2],inactive
CCOc1ccc(N)cc1,Potency,[9],inactive
Nc1ccccc1Cl,activation,[10],9.37%
CCSC(=O)Cl,Potency,[7],inactive
same,activation,[10],5.7%
same,Potency,[11],inactive
CN1C2CC3CC1C(O3)C2O (configuration not stated),Potency,[12],inactive
same,Potency,[13],inactive
same,Potency,[2],inactive
O=NN(CCO)CCO,activation,[10],14%
same,Potency,[11],inactive
Cc1ccccc1N,Potency,[7],inactive
same,Potency,[8],inactive
same,Potency,[9],inactive
CC(=O)[O-].CC(=O)[O-].O.O.O.[Pb+2],Potency,[7],inactive
CC(C)(C)OO,Potency,[7],inactive
same,activation,[10],-8.84%
same,Potency,[11],inactive
same,Potency,[9],inactive
[O-][Br+2]([O-])O,activation,[10],4.89% and 1.1%
same,Potency,[11],inactive
same,Potency,[9],inactive
O=c1cccc2n1CC1CC2CN2CCCCC12 (configuration not stated),Potency,[12],inactive
same,Potency,[13],inactive
same,Potency,[2],inactive
